Measured values: PubChem BioAssay (NCI)
Several values for one entry are separate records, joined by “and”; a condition that tells them apart may be missing. Equal values may be shown once. About 83,000 compounds went through this panel and 20% of them were active in at least one assay; those are over-represented in the sample as a whole.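 Cells were grown in 96-well plates and exposed to the test compound at a single concentration for 48 hours; results are reported as percent growth, with values below 10 considered active.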 Activity calls are given as the source filed them.

Key:
Assay in all cases: NCI-60 one-dose screen, 48 h (100 = growth as untreated, 0 = no growth, -100 = all killed)
NCI-H226 lung = test system: NCI-H226 lung
NCI-H322M lung = test system: NCI-H322M lung
HOP-62 NSCLC = test system: HOP-62 NSCLC
NCI-H460 lung = test system: NCI-H460 lung
HOP-92 NSCLC = test system: HOP-92 NSCLC
NCI-H522 lung = test system: NCI-H522 lung
A549/ATCC NSCLC = test system: A549/ATCC NSCLC
786-0 renal = test system: 786-0 renal
COLO 205 colon = test system: COLO 205 colon
DU-145 prostate = test system: DU-145 prostate
K-562 leukemia = test system: K-562 leukemia
MALME-3M melanoma = test system: MALME-3M melanoma
MDA-MB-231 breast = test system: MDA-MB-231 breast
RXF 393 renal = test system: RXF 393 renal
SF-268 CNS = test system: SF-268 CNS
SF-295 CNS = test system: SF-295 CNS
SF-539 CNS = test system: SF-539 CNS
UACC-257 melanoma = test system: UACC-257 melanoma
M14 melanoma = test system: M14 melanoma
NCI-H23 lung = conditions: 10 µM unless noted

Measured: growth

O=C(N/N=C/c1ccc2c(c1)OCO2)c1ccncc1
inactive: NCI-H226 lung; 10 µM unless noted 108% and 93.3% | NCI-H322M lung; 10 µM unless noted 114% and 94.6% | HOP-62 NSCLC; 10 µM unless noted 99.5% and 108% | NCI-H460 lung; 10 µM unless noted 101% and 111% | HOP-92 NSCLC; 10 µM unless noted 106% and 70.1% | NCI-H522 lung; 10 µM unless noted 77.8% and 96.3% | A549/ATCC NSCLC; 10 µM unless noted 108% and 109% | 786-0 renal; 10 µM unless noted 109% and 101% | COLO 205 colon; 10 µM unless noted 101% and 110% | DU-145 prostate; 10 µM unless noted 114% and 113% | K-562 leukemia; 10 µM unless noted 106% | MALME-3M melanoma; 10 µM unless noted 110% and 82.1% | MDA-MB-231 breast; 10 µM unless noted 94.5% and 108% | RXF 393 renal; 10 µM unless noted 114% and 103% | SF-268 CNS; 10 µM unless noted 109% and 102% | SF-295 CNS; 10 µM unless noted 113% and 107% | SF-539 CNS; 10 µM unless noted 101% and 123% | UACC-257 melanoma; 10 µM unless noted 92.9% and 112% | M14 melanoma; 10 µM unless noted 105% and 103%

CCCCCCCCCCCCCCCCOc1ccc(C)cc1
inactive: NCI-H23 lung 98.2% | NCI-H226 lung; 10 µM unless noted 107% | NCI-H322M lung; 10 µM unless noted 111% | NCI-H460 lung; 10 µM unless noted 114% | NCI-H522 lung; 10 µM unless noted 104% | A549/ATCC NSCLC; 10 µM unless noted 102% | 786-0 renal; 10 µM unless noted 107% | COLO 205 colon; 10 µM unless noted 111% | DU-145 prostate; 10 µM unless noted 110% | K-562 leukemia; 10 µM unless noted 108% | MALME-3M melanoma; 10 µM unless noted 103% | MDA-MB-231 breast; 10 µM unless noted 100% | RXF 393 renal; 10 µM unless noted 118% | SF-268 CNS; 10 µM unless noted 114% | SF-539 CNS; 10 µM unless noted 93.2% | UACC-257 melanoma; 10 µM unless noted 111% | M14 melanoma; 10 µM unless noted 111%

COc1cc(-c2nccc3cc4c(cc23)OCO4)cc(OC)c1OC
6.69% (active) and 22.1% (inactive): RXF 393 renal; 10 µM unless noted
11.2% (inactive) and -13.8% (active): COLO 205 colon; 10 µM unless noted
active: NCI-H522 lung; 10 µM unless noted -0.618%
inactive: NCI-H23 lung 56.9% and 46.7% | NCI-H226 lung; 10 µM unless noted 62.9% and 49.7% | NCI-H322M lung; 10 µM unless noted 66.1% and 71.6% | NCI-H460 lung; 10 µM unless noted 18.1% and 14.8% | HOP-92 NSCLC; 10 µM unless noted 58.3% | A549/ATCC NSCLC; 10 µM unless noted 46.6% and 38.9% | 786-0 renal; 10 µM unless noted 38.6% and 66.7% | DU-145 prostate; 10 µM unless noted 51.9% and 30.2% | K-562 leukemia; 10 µM unless noted 13.4% and 21% | MALME-3M melanoma; 10 µM unless noted 62.2% and 44.7% | MDA-MB-231 breast; 10 µM unless noted 40.3% and 48.9% | SF-268 CNS; 10 µM unless noted 43.8% and 40.6% | SF-295 CNS; 10 µM unless noted 19.2% and 15.7% | SF-539 CNS; 10 µM unless noted 19.9% and 18.8% | UACC-257 melanoma; 10 µM unless noted 52.8% and 39.3% | M14 melanoma; 10 µM unless noted 14% and 23.1%

COc1ccccc1/C=N\N=C(N/N=C/c1ccccc1OC)N/N=C/c1ccccc1OC
inactive: NCI-H23 lung 58% and 27.5% | NCI-H226 lung; 10 µM unless noted 85.7% and 46.5% | NCI-H322M lung; 10 µM unless noted 56.5% and 15.1% | NCI-H460 lung; 10 µM unless noted 46.3% and 12.8% | HOP-92 NSCLC; 10 µM unless noted 68.2% and 15.3% | NCI-H522 lung; 10 µM unless noted 38.6% and 17.3% | A549/ATCC NSCLC; 10 µM unless noted 61.1% and 27.1% | 786-0 renal; 10 µM unless noted 74.4% and 35.8% | COLO 205 colon; 10 µM unless noted 75.6% and 34.6% | DU-145 prostate; 10 µM unless noted 71.5% and 53.4% | K-562 leukemia; 10 µM unless noted 34.1% and 11.4% | MALME-3M melanoma; 10 µM unless noted 52.1% | MDA-MB-231 breast; 10 µM unless noted 73.8% and 51.3% | RXF 393 renal; 10 µM unless noted 94.5% and 60.1% | SF-268 CNS; 10 µM unless noted 63.6% and 25.6% | SF-295 CNS; 10 µM unless noted 52.1% | SF-539 CNS; 10 µM unless noted 83.7% and 42.1% | UACC-257 melanoma; 10 µM unless noted 90.9% and 31% | M14 melanoma; 10 µM unless noted 59.9% and 26.6%

C#CCN(C)Cc1ccccc1
inactive: NCI-H23 lung 106% and 104% | NCI-H226 lung; 10 µM unless noted 91.6% and 95.2% | NCI-H322M lung; 10 µM unless noted 99.3% and 450% | NCI-H460 lung; 10 µM unless noted 110% and 104% | HOP-92 NSCLC; 10 µM unless noted 100% | NCI-H522 lung; 10 µM unless noted 100% and 92.5% | A549/ATCC NSCLC; 10 µM unless noted 102% and 101% | 786-0 renal; 10 µM unless noted 95.5% and 70.4% | COLO 205 colon; 10 µM unless noted 108% and 122% | DU-145 prostate; 10 µM unless noted 111% | K-562 leukemia; 10 µM unless noted 95.9% and 94.2% | MALME-3M melanoma; 10 µM unless noted 100% and 305% | MDA-MB-231 breast; 10 µM unless noted 106% and 89.6% | RXF 393 renal; 10 µM unless noted 114% and 96.6% | SF-268 CNS; 10 µM unless noted 107% and 99.5% | SF-295 CNS; 10 µM unless noted 108% and 98.1% | SF-539 CNS; 10 µM unless noted 97.8% | UACC-257 melanoma; 10 µM unless noted 105% | M14 melanoma; 10 µM unless noted 97.3% and 96.8%

Cn1cc(-c2cc3c(Nc4ccc(CC(=O)Nc5cc(C(C)(C)C)on5)cc4)ncnc3[nH]2)cn1
active: NCI-H23 lung -34% and -14% | NCI-H226 lung; 10 µM unless noted -2.21% and -21.5% | NCI-H322M lung; 10 µM unless noted -15.1% and -11.4% | NCI-H460 lung; 10 µM unless noted -4.56% and 3.41% | HOP-92 NSCLC; 10 µM unless noted 5.01% and -5.97% | NCI-H522 lung; 10 µM unless noted -35.7% and -46.8% | 786-0 renal; 10 µM unless noted 5.07% and 3.24% | COLO 205 colon; 10 µM unless noted -36.6% and -33.4% | DU-145 prostate; 10 µM unless noted -15% and -3.89% | K-562 leukemia; 10 µM unless noted 4.78% and 3.56% | MALME-3M melanoma; 10 µM unless noted -50.5% and -22.7% | MDA-MB-231 breast; 10 µM unless noted -6.46% and -3.49% | RXF 393 renal; 10 µM unless noted -51.7% and -45.7% | SF-268 CNS; 10 µM unless noted -27.7% and -23.3% | SF-295 CNS; 10 µM unless noted -0.861% and 7.57% | SF-539 CNS; 10 µM unless noted -49.9% and -49% | UACC-257 melanoma; 10 µM unless noted -11.9% and -15.9% | M14 melanoma; 10 µM unless noted -34.2% and -49.5%

Cc1[nH]c(-c2nc3ccccc3[nH]2)c(C)c1C(=O)NC(C)C1CCCCC1 (stereo unspecified)
inactive: NCI-H226 lung; 10 µM 81.1% | NCI-H322M lung; 10 µM 89.1% | NCI-H460 lung; 10 µM 98.1% | HOP-92 NSCLC; 10 µM 78.7% | NCI-H522 lung; 10 µM 80.9% | A549/ATCC NSCLC; 10 µM 90.5% | 786-0 renal; 10 µM 95.2% | DU-145 prostate; 10 µM 98.8% | K-562 leukemia; 10 µM 68.7% | MALME-3M melanoma; 10 µM 82.1% | MDA-MB-231 breast; 10 µM 70.3% | RXF 393 renal; 10 µM 77.2% | SF-268 CNS; 10 µM 94.9% | SF-295 CNS; 10 µM 101% | SF-539 CNS; 10 µM 89.4% | UACC-257 melanoma; 10 µM 87% | M14 melanoma; 10 µM 83.1%
active: NCI-H226 lung; 100 µM -53% | NCI-H322M lung; 100 µM -96.3% | NCI-H460 lung; 100 µM -72% | HOP-92 NSCLC; 100 µM -50.9% | NCI-H522 lung; 100 µM -36.1% | A549/ATCC NSCLC; 100 µM -40.2% | 786-0 renal; 100 µM -31.1% | COLO 205 colon; 10 µM unless noted -60.3% [100 µM] | DU-145 prostate; 100 µM -96.3% | K-562 leukemia; 100 µM -24.3% | MALME-3M melanoma; 100 µM -72.6% | MDA-MB-231 breast; 100 µM -70.8% | RXF 393 renal; 100 µM -92% | SF-268 CNS; 100 µM -71.4% | SF-295 CNS; 100 µM -88.8% | SF-539 CNS; 100 µM -97.7% | UACC-257 melanoma; 100 µM -64.6% | M14 melanoma; 100 µM -73.2%

CNC(=O)c1cc(Oc2ccc(CC(=O)Nc3cc(C(C)(C)C)nn3C)cc2)ccn1
inactive: NCI-H226 lung; 10 µM 61.6% | NCI-H226 lung; 30 µM 49.4% | NCI-H322M lung; 1 µM 92.5% | NCI-H322M lung; 10 µM 93.4% | NCI-H322M lung; 30 µM 105% | HOP-62 NSCLC; 1 µM 55% | HOP-62 NSCLC; 10 µM 77.6% | HOP-62 NSCLC; 30 µM 75.1% | NCI-H460 lung; 1 µM 79.4% | NCI-H460 lung; 10 µM 66.7% | NCI-H460 lung; 30 µM 80.7% | HOP-92 NSCLC; 1 µM 74.7% | HOP-92 NSCLC; 10 µM 93.5% | HOP-92 NSCLC; 30 µM 92.6% | NCI-H522 lung; 1 µM 74.3% | NCI-H522 lung; 10 µM 54.9% | NCI-H522 lung; 30 µM 71.7% | 786-0 renal; 1 µM 90.7% | 786-0 renal; 10 µM 100% | 786-0 renal; 30 µM 93.8% | COLO 205 colon; 10 µM 77.1% | COLO 205 colon; 30 µM 91.2% | DU-145 prostate; 1 µM 91.6% | DU-145 prostate; 10 µM 76.3% | DU-145 prostate; 30 µM 103% | K-562 leukemia; 1 µM 41.9% | K-562 leukemia; 10 µM 33.9% | K-562 leukemia; 30 µM 28.3% | MALME-3M melanoma; 1 µM 60.5% | MALME-3M melanoma; 10 µM 61.4% | MALME-3M melanoma; 30 µM 66% | MDA-MB-231 breast; 1 µM 78.6% | MDA-MB-231 breast; 10 µM 69.1% | MDA-MB-231 breast; 30 µM 71.9% | RXF 393 renal; 1 µM 98.3% | RXF 393 renal; 10 µM 79.9% | SF-268 CNS; 1 µM 86.9% | SF-268 CNS; 10 µM 70.9% | SF-268 CNS; 30 µM 98.7% | SF-295 CNS; 1 µM 58.1% | SF-295 CNS; 10 µM 37.1% | SF-295 CNS; 30 µM 33.9% | SF-539 CNS; 1 µM 67.1% | SF-539 CNS; 10 µM 66.7% | SF-539 CNS; 30 µM 69.2% | UACC-257 melanoma; 1 µM 60.5% | UACC-257 melanoma; 10 µM 55.7% | UACC-257 melanoma; 30 µM 47.7% | M14 melanoma; 1 µM 96.5% | M14 melanoma; 10 µM 88%
